# Data published in PubChem BioAssay (NCATS).
# Several values for one entry are separate records, joined by “and”; a condition that tells them apart may be missing. Equal entries are not always repeated. Inconclusive results are not listed. A call without a number means that no potency is given here. A number with no mark means an inactive call. Activity calls are given as the source filed them. Calls follow the shape of the dose curve; as a rule, active = well fitted curve in the direction sought with a large enough effect; inconclusive = small, poorly fitted or top-dose-only effect, or another doubt; inactive = no such curve, though single readings can be large; an effect the other way counts as inactive or inconclusive.
# Key:
# [1] = Viability qHTS for spleen associated tyrosine kinase inhibitor (SYKi) naive MV4-11 cells (AID 1963823); also: nearly all actives have a fitted effect of over 40% in size; also: potency is read from the fitted curve at half-maximal effect
# Procedure, shortened: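 SYK inhibitor-naive MV4-11 cells, 500 per well, exposed to compounds for 72 hr at 37 C, 5% CO2. Viability read as CellTiter-Glo luminescence after 10 min at room temperature.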
# [2] = Quantitative highthroughput screen to assess conditional lethalithy of NOMO1 cells grown in RPMI1640 with untreated serum (RPMI+s) (AID 1963876); also: nearly all actives have a fitted effect of over 35% in size
# Procedure, shortened: (§1)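 Each medium arm—HPLM with 10% dialyzed FBS, or RPMI1640 with 5 mM glucose and 10% untreated or dialyzed FBS—was screened against an 11-point, 3-fold compound titration for 48 h at 37 °C, with CellTiter-Glo luminescence as endpoint.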
# [3] = Quantitative highthroughput screen to assess conditional lethalithy of P12 Ichikawa cells grown in RPMI1640 with dialyzed fetal bovine serum (RPMI+ds) (AID 1963880); details: Potency: P12-Ichikawa viability; also: nearly all actives have a fitted effect of over 35% in size
# Procedure, shortened: as §1
# [4] = Quantitative highthroughput screen to assess conditional lethalithy of P12 Ichikawa cells grown in RPMI1640 with untreated serum (RPMI+s) (AID 1963881); details: Potency: viability; also: series mostly up to about 46 µM; nearly all actives have a fitted effect of over 35% in size
# Procedure, shortened: as §1
# [5] = Quantitative highthroughput screen to assess conditional lethalithy of SEM cells grown in RPMI1640 with unreated serum (RPMI+s) (AID 1963883); also: nearly all actives have a fitted effect of over 35% in size
# Procedure, shortened: as §1
# [6] = Cellular viability qHTS for adrenocortical cancer (ACC) cell line SW-13 (AID 1963989); details: SW-13 ACC cells viability, CellTiter-Glo, 48 h; activity (max response): stronger effect = lower value; also: nearly all actives have a fitted effect of over 65% in size; also: potency is read from the fitted curve at half-maximal effect;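 as to activity (max response): cells grown in serum-free medium with ITS supplement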
# Procedure, shortened: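 Here, serum-free SW-13 cultures were dosed up to 46 uM. Following 48 h, ATP-dependent luminescence (CellTiter-Glo) reported viable cells, and logistic modeling produced IC50 values.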
# [7] = Cellular viability qHTS for adrenocortical cancer (ACC) cell line NCI-H295R (AID 1963990); also: nearly all actives have a fitted effect of over 60% in size; also: potency is read from the fitted curve at half-maximal effect
# Procedure, shortened: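 Viability of NCI-H295R after 48 h of treatment (final up to 46 uM) measured through cellular ATP luminescence.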
# [8] = Viability qHTS for spleen associated tyrosine kinase inhibitor (SYKi) drug resistant MV4-11 cells (AID 1963824)
# Procedure, shortened: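 SYK inhibitor-resistant MV4-11 AML cells, 500 per well, added to predispensed compounds and incubated 72 hr at 37 C, 5% CO2. Viability measured by CellTiter-Glo luminescence after 10 min at room temperature.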
smiles,measurement,setting,value
O=C(Oc1ccc([N+](=O)[O-])cc1)N1CCC(C(O)(c2ccc3c(c2)OCO3)c2ccc3c(c2)OCO3)CC1,Potency,[1],inactive
same,Potency,[2],inactive
same,Potency,[3],inactive
same,Potency,[4],inactive
same,Potency,[5],inactive
same,activity (max response),[6],5.03%
same,Potency,[7],inactive
O=C(NC(=O)c1c(F)cccc1F)Nc1cc(Cl)c(OC(F)(F)C(F)C(F)(F)F)cc1Cl (configuration not stated),Potency,[1],11.9 µM (active)
same,Potency,[8],16.8 µM (active)
same,Potency,[7],inactive
C=CCC1([C@H](C)CCC)C(=O)NC(=O)NC1=O,Potency,[1],inactive
same,activity (max response),[6],-3.9%
same,Potency,[7],inactive
CC(=O)OCC1=C(C(=O)O)N2C(=O)[C@@H](N)[C@H]2SC1,Potency,[1],inactive
same,activity (max response),[6],5.22%
OCCCBr,Potency,[1],inactive
same,activity (max response),[6],0.205%
same,Potency,[7],inactive
CN1C(=O)[C@@H](NC(=O)[C@H](CCC(F)(F)F)[C@H](CCC(F)(F)F)C(N)=O)N=C(c2ccccc2)c2ccccc21,Potency,[1],inactive
same,activity (max response),[6],-2.32%
same,Potency,[7],inactive
CCC1(c2ccccc2)C(=O)N(COC)C(=O)N(COC)C1=O,Potency,[1],inactive
same,activity (max response),[6],-1.61%
same,Potency,[7],inactive
CN1C2CCC(C)(C)C1CC(OC(=O)C(O)(c1cccs1)c1cccs1)C2 (configuration not stated),Potency,[1],inactive
same,activity (max response),[6],-3.56%
same,Potency,[7],inactive
NC(=O)CS(=O)C(c1ccccc1)c1ccccc1 (configuration not stated),Potency,[1],inactive
same,activity (max response),[6],12.6%
same,Potency,[7],inactive
CCCCCCCCCC(CC)c1ccc(S(=O)(=O)O)cc1 (configuration not stated),Potency,[1],7.7 µM (active)
same,Potency,[6],31.6 µM (active)
same,Potency,[7],25.1 µM (active)
CC[C@H]1C[C@H]2[C@@H]3CCC4=CC(=O)CC[C@@H]4[C@H]3CC[C@]2(C)[C@H]1O,Potency,[1],18.8 µM (active)
same,activity (max response),[6],-16.6%
Cc1c(N)nc([C@H](CC(N)=O)NC[C@@H](N)C(N)=O)nc1C(=O)N[C@H](C(=O)N[C@@H](C)[C@H](O)[C@@H](C)C(=O)N[C@@H](C(=O)NCCc1nc(-c2nc(C(=O)NCCC[S+](C)C)cs2)cs1)[C@@H](C)O)C(O[C@H]1O[C@H](CO)[C@H](O)[C@@H](O)[C@H]1O[C@H]1O[C@H](CO)[C@@H](O)[C@H](OC(N)=O)[C@@H]1O)c1cnc[nH]1 (some centres not stated),Potency,[1],inactive
same,activity (max response),[6],-30.2%
same,Potency,[7],inactive
CC(C)(N)Cc1ccccc1Cl,Potency,[1],inactive
same,activity (max response),[6],5.36%
same,Potency,[7],inactive
C[C@]12CC[C@H]3[C@@H](CCC4=CC(=O)CC[C@@H]43)[C@@H]1CC[C@@H]2O,Potency,[1],inactive
same,activity (max response),[6],5.27%
same,Potency,[7],inactive
CS(=O)(=O)c1ccc(C(=O)C2C(=O)CCCC2=O)c([N+](=O)[O-])c1,Potency,[1],6.24 µM (active)
same,activity (max response),[6],-0.0273%
CCCC(C)C1(CC)C(=O)N=C(S)NC1=O (configuration not stated),Potency,[1],inactive
same,activity (max response),[6],-0.902%
same,Potency,[7],inactive
COc1ccc(CN2CCNCC2)c(OC)c1OC,Potency,[1],inactive
same,activity (max response),[6],10.4%
same,Potency,[7],inactive
CC(=O)[C@H]1CC[C@H]2[C@@H]3CC[C@H]4C[C@](C)(O)CC[C@]4(C)[C@H]3CC[C@]12C,Potency,[1],inactive
same,activity (max response),[6],7.79%
same,Potency,[7],inactive
COc1nn(CSP(=S)(OC)OC)c(=O)s1,Potency,[1],38.6 µM (active)
same,Potency,[6],31.6 µM (active)
same,Potency,[7],25.1 µM (active)
Cc1[nH]ncc1-c1cc2nc([C@@H]3CC4CCN3CC4)[nH]c(=O)c2s1,Potency,[1],3.32 µM (active)
same,Potency,[6],28.2 µM (active)
same,Potency,[7],28.2 µM (active)
C#C[C@]1(O)C=C[C@H]2[C@@H]3CCC4=CC(=O)CC[C@@H]4[C@H]3CC[C@@]21CC,Potency,[1],inactive
same,activity (max response),[6],-4.27% and 2.85%
CC(C)=CC1C(C(=O)OCc2cccc(Oc3ccccc3)c2)C1(C)C (configuration not stated),Potency,[1],inactive
same,activity (max response),[6],3.55%
same,Potency,[7],inactive
CO[C@]12CC[C@@]3(C[C@@H]1[C@](C)(O)C(C)(C)C)[C@@H]1Cc4ccc(O)c5c4[C@@]3(CCN1CC1CC1)[C@H]2O5,Potency,[1],21.5 µM (active)
same,Potency,[6],6.31 µM (active)
same,Potency,[7],3.98 µM (active)
CC(C)(C)OC(=O)c1ncn2c1[C@@H]1CCCN1C(=O)c1c(Br)cccc1-2,Potency,[1],inactive
same,activity (max response),[6],2.94%
same,Potency,[7],inactive
C[N+]1(CCC(C(N)=O)(c2ccccc2)c2ccccc2)CCCCC1,Potency,[1],inactive
same,activity (max response),[6],8.34%
same,Potency,[7],inactive
CC(=O)C1CCOC1=O (configuration not stated),Potency,[1],inactive
same,activity (max response),[6],9.4%
same,Potency,[7],inactive
CCC1(CC)C(=O)C=CNC1=O,Potency,[1],inactive
same,activity (max response),[6],0.834%
same,Potency,[7],inactive
CCOC(=O)c1ncn2c1CN(C)C(=O)c1c(I)cccc1-2,Potency,[1],inactive
same,activity (max response),[6],-2.47%
same,Potency,[7],inactive
COP(=S)(OC)Oc1ccc(S(N)(=O)=O)cc1,Potency,[1],inactive
same,activity (max response),[6],5.57%
same,Potency,[7],inactive
CC(Cc1ccccc1)NCc1ccccc1Cl (configuration not stated),Potency,[1],inactive
same,activity (max response),[6],-8.69%
same,Potency,[7],inactive
CC1=C2[C@H]3OC(=O)[C@@H](C)[C@@H]3CC[C@@]2(C)C=CC1=O,Potency,[1],inactive
same,activity (max response),[6],-9.75%
same,Potency,[7],inactive
Cc1nc2ccccc2c(=O)n1-c1ccccc1Cl,Potency,[1],inactive
same,activity (max response),[6],-17.2%
same,Potency,[7],inactive
CCOP(=S)(OCC)O/N=C(\C#N)c1ccccc1,Potency,[1],inactive
same,activity (max response),[6],0.816%
same,Potency,[7],inactive
COc1cccc2c1C(=O)c1c(O)c3c(c(O)c1C2=O)C[C@@](O)(C(=O)CO)CC3OC1CC(N2CCOC(OC)C2)C(O)C(C)O1 (some centres not stated),Potency,[1],0.0027 µM (active)
same,Potency,[6],0.1 µM (active)
same,Potency,[7],0.0501 µM (active)
